Measured values as given in ChEMBL document CHEMBL1961873, “Compounds: GSK PKIS; Assays: Nanosyn kinase panel” (2012).

Columns and labels:
[1] = molecular target: Sphingosine kinase 1 (Homo sapiens) (UniProt Q9NYA1); conditions: at 1 µM;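 note: mean SPHK1 inhibition value reported from the GSK PKIS kinase panel screen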
[2] = molecular target: T1, Sphingosine kinase 2 (Homo sapiens) (UniProt Q9NRA0); conditions: at 0.1 µM
T1 sequence (whole entry): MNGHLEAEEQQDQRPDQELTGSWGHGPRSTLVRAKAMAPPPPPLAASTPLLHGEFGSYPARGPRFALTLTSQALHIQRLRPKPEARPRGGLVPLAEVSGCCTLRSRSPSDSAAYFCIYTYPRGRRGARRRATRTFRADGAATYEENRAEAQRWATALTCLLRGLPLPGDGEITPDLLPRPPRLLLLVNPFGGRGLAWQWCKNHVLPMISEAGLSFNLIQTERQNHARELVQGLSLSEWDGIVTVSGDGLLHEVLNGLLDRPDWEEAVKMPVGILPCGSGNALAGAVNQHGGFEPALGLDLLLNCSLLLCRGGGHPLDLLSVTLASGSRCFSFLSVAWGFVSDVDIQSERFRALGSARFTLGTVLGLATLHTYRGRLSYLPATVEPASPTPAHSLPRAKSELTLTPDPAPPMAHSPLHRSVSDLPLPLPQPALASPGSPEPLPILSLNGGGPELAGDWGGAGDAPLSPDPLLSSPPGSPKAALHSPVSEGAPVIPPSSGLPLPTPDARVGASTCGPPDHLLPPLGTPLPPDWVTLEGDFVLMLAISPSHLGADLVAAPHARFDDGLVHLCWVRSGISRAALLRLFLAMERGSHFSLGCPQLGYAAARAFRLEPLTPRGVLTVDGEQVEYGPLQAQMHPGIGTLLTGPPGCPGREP

[3] = molecular target: T1, Sphingosine kinase 2 (Homo sapiens); conditions: at 1 µM
[4] = molecular target: Casein kinase II subunit alpha (Homo sapiens) (UniProt P68400); conditions: at 0.1 µM
[5] = molecular target: Casein kinase II subunit alpha (Homo sapiens) (UniProt P68400); conditions: at 1 µM
[6] = molecular target: T2, Inhibitor of nuclear factor kappa-B kinase subunit alpha (Homo sapiens) (UniProt O15111); conditions: at 0.1 µM
T2 sequence (whole entry): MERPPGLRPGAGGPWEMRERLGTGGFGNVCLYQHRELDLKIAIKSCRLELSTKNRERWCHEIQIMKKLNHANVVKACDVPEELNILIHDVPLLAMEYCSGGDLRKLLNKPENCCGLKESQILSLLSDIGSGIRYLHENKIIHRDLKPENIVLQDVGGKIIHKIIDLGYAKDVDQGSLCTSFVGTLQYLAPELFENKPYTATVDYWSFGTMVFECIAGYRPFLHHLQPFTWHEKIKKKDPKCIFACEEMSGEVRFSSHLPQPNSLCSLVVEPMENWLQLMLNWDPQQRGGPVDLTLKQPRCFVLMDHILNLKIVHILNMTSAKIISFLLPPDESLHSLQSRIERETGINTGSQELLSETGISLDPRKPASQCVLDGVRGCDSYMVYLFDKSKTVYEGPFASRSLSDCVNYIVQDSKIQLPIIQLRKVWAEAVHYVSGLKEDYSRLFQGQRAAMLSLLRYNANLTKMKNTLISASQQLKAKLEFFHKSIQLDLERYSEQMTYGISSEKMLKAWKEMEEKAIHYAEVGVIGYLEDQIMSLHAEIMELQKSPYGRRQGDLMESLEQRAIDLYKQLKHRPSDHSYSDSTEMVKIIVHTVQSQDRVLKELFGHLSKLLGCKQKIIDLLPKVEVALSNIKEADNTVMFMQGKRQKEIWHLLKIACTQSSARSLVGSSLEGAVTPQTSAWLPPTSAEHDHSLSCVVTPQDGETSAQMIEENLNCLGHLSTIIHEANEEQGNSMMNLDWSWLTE

[7] = molecular target: T2, Inhibitor of nuclear factor kappa-B kinase subunit alpha (Homo sapiens); conditions: at 1 µM
[8] = molecular target: T3, Inhibitor of nuclear factor kappa-B kinase subunit beta (Homo sapiens) (UniProt O14920); conditions: at 0.1 µM
T3 sequence (whole entry): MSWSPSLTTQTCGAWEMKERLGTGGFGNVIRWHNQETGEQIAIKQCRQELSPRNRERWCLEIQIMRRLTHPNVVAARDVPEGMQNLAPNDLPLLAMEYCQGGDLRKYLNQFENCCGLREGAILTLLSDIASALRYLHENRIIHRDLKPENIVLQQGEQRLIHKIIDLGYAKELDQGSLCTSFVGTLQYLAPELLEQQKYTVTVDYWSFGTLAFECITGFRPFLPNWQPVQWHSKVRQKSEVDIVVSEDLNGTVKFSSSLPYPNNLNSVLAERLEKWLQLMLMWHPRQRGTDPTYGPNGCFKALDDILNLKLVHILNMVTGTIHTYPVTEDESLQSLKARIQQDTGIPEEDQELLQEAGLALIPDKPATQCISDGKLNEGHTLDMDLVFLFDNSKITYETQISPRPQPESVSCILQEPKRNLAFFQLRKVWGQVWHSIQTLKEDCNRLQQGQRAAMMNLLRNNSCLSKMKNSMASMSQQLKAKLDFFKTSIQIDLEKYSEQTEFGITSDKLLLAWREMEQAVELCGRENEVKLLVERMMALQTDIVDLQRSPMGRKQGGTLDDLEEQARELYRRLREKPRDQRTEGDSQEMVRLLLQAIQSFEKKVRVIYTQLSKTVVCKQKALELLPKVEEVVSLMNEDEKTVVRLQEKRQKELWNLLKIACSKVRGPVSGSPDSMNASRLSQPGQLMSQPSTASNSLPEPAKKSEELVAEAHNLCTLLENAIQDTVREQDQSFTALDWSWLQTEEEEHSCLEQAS

[9] = molecular target: T3, Inhibitor of nuclear factor kappa-B kinase subunit beta (Homo sapiens); conditions: at 1 µM
[10] = molecular target: T4, Inhibitor of nuclear factor kappa-B kinase subunit epsilon (Homo sapiens) (UniProt Q14164); conditions: at 0.1 µM
T4 sequence (whole entry): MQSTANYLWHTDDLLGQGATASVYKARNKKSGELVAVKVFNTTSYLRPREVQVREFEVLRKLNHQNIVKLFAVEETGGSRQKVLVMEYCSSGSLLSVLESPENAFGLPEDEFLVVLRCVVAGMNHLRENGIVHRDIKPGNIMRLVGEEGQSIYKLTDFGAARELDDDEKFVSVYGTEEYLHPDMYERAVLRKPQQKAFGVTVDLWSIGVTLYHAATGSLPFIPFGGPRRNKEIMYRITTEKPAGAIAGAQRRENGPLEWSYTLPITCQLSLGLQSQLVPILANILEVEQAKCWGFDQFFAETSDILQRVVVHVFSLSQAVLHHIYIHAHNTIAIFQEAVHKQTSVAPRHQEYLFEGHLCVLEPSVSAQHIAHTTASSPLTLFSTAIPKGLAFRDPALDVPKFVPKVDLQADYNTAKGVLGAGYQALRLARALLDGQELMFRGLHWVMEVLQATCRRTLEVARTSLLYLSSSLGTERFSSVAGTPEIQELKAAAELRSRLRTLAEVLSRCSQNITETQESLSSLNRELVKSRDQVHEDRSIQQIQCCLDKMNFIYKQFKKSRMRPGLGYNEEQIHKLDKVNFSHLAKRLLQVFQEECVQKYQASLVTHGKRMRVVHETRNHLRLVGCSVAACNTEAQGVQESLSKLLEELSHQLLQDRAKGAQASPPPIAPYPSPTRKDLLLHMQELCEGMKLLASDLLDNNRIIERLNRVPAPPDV

[11] = molecular target: T4, Inhibitor of nuclear factor kappa-B kinase subunit epsilon (Homo sapiens); conditions: at 1 µM
[12] = molecular target: T5, Serine/threonine-protein kinase Nek1 (Homo sapiens) (UniProt Q96PY6); conditions: at 0.1 µM
T5 sequence (whole entry): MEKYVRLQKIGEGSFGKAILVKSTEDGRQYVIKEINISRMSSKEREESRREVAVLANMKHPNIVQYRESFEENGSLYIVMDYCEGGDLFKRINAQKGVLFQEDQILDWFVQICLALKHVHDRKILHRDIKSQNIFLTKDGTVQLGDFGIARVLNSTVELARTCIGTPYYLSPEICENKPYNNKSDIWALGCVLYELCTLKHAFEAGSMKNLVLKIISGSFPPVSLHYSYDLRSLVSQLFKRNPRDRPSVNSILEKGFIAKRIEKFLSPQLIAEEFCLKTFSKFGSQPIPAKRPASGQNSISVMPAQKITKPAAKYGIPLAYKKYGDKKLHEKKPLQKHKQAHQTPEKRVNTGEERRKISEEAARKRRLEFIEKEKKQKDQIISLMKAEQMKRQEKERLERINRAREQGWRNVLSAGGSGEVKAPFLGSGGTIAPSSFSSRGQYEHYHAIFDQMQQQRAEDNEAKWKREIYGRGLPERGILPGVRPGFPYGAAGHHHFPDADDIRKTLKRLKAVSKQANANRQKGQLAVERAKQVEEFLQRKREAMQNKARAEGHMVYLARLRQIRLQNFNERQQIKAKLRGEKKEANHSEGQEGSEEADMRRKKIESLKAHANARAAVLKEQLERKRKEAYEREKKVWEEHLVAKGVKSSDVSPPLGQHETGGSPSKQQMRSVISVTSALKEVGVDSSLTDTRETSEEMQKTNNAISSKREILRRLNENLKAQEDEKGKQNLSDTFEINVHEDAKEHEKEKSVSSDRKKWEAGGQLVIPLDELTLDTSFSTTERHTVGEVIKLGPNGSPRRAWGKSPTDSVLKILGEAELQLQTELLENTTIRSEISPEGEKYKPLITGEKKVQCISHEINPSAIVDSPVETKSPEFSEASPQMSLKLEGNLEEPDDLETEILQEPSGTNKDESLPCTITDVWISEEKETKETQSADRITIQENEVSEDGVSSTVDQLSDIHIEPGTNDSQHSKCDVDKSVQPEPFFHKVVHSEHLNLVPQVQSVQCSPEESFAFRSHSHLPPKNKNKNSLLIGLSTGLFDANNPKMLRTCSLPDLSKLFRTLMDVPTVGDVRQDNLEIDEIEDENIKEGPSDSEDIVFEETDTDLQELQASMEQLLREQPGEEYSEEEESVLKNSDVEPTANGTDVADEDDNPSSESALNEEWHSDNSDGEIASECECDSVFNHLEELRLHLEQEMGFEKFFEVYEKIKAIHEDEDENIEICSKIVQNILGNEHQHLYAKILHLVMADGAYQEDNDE

[13] = molecular target: T5, Serine/threonine-protein kinase Nek1 (Homo sapiens); conditions: at 1 µM
[14] = molecular target: T6, Serine/threonine-protein kinase Nek2 (Homo sapiens) (UniProt P51955); conditions: at 0.1 µM
T6 sequence (whole entry): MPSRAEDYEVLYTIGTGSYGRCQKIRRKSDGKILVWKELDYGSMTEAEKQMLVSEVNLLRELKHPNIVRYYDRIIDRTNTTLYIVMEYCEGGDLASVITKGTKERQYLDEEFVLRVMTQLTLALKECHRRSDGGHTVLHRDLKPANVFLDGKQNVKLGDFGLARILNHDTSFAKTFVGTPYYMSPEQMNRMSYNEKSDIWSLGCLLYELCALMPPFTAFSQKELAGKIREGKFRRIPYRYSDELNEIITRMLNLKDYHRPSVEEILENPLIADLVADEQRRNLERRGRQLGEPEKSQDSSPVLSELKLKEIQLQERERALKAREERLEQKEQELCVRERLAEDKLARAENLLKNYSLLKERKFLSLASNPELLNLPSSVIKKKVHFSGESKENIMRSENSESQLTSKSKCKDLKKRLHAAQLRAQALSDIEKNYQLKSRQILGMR

[15] = molecular target: T6, Serine/threonine-protein kinase Nek2 (Homo sapiens); conditions: at 1 µM
[16] = molecular target: Serine/threonine-protein kinase Nek6 (Homo sapiens) (UniProt Q9HC98); conditions: at 0.1 µM
[17] = molecular target: Serine/threonine-protein kinase Nek6 (Homo sapiens) (UniProt Q9HC98); conditions: at 1 µM
[18] = molecular target: Serine/threonine-protein kinase Nek7 (Homo sapiens) (UniProt Q8TDX7); conditions: at 0.1 µM
[19] = molecular target: Serine/threonine-protein kinase Nek7 (Homo sapiens) (UniProt Q8TDX7); conditions: at 1 µM
[20] = molecular target: T7, Serine/threonine-protein kinase Nek9 (Homo sapiens) (UniProt Q8TD19); conditions: at 0.1 µM;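 note: reported value is the mean percent inhibition of NEK9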
T7 sequence (whole entry): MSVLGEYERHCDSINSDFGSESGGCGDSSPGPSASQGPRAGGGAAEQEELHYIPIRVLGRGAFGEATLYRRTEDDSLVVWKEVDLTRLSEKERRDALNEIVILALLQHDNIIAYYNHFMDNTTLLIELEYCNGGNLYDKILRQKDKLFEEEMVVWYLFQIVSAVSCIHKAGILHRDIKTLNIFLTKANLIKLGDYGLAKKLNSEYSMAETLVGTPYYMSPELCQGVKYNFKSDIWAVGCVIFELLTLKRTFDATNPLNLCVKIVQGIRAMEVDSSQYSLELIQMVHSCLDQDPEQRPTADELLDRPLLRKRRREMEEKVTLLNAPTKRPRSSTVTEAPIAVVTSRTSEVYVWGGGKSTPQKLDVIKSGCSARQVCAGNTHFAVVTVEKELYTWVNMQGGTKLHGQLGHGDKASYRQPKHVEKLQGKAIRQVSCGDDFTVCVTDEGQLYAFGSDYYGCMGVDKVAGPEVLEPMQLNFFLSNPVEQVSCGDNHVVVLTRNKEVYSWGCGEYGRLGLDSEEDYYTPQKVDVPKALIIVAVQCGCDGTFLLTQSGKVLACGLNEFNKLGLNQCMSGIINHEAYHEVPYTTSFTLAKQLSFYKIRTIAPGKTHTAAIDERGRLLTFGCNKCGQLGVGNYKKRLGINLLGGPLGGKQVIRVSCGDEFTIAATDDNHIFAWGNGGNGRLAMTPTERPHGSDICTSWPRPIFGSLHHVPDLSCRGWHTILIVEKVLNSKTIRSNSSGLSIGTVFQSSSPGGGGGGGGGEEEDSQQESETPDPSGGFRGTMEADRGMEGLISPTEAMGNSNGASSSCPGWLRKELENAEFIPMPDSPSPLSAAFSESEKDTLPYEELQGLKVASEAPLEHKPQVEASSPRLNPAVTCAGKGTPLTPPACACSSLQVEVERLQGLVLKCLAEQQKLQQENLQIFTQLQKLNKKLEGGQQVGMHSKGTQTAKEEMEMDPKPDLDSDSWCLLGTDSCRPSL

Sequence of Serine/threonine-protein kinase Nek7 (Homo sapiens) (Q8TDX7 whole entry, looked up): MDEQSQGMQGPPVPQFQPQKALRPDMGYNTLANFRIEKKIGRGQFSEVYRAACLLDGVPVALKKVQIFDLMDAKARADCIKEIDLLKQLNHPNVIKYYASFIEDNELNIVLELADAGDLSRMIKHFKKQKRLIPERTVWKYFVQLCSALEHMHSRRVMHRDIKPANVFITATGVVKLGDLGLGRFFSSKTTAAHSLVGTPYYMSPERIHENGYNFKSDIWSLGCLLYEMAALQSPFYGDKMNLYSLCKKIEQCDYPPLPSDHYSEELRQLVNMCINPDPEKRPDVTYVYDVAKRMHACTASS
Sequence of Serine/threonine-protein kinase Nek6 (Homo sapiens) (Q9HC98 whole entry): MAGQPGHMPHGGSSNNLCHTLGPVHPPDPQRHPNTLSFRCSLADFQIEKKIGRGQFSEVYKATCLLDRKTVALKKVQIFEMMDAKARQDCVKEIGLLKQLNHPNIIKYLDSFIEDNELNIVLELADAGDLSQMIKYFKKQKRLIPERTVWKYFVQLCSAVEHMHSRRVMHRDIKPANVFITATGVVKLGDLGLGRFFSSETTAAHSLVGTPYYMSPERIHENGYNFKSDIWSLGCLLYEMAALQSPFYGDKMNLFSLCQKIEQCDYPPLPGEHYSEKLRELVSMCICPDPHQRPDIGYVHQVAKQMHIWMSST
Sequence of Casein kinase II subunit alpha (Homo sapiens) (P68400 whole entry, looked up): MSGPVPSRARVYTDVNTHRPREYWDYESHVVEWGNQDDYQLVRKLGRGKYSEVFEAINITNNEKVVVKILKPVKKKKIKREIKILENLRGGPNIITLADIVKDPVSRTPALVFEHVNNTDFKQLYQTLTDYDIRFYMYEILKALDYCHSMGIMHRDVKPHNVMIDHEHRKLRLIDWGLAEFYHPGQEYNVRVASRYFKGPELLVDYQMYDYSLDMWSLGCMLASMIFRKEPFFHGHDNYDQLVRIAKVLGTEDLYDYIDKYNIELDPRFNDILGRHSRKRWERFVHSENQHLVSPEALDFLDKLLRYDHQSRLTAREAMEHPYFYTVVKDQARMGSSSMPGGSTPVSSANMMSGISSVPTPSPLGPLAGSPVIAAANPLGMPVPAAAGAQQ
Sequence of Sphingosine kinase 1 (Homo sapiens) (Q9NYA1 whole entry): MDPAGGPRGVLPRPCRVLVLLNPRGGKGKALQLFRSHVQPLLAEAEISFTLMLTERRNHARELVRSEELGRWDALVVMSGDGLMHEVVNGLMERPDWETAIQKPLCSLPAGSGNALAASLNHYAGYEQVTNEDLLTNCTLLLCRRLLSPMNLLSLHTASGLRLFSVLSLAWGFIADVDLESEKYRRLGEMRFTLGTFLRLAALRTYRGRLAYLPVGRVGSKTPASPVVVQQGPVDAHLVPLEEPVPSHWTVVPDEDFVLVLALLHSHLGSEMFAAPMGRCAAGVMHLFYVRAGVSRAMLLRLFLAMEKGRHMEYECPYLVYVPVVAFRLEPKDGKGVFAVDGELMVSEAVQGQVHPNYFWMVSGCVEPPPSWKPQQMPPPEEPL

SMILES	inhibition [1]	inhibition [2]	inhibition [3]	inhibition [4]	inhibition [5]	inhibition [6]	inhibition [7]	inhibition [8]	inhibition [9]	inhibition [10]	inhibition [11]	inhibition [12]	inhibition [13]	inhibition [14]	inhibition [15]	inhibition [16]	inhibition [17]	inhibition [18]	inhibition [19]	inhibition [20]
CCn1c(-c2nonc2N)nc2c(N3CCCC3)nccc21	-1.44%	0.74%	-0.77%	-0.14%	-0.49%	8.52%	5.88%	0.45%	-0.76%	-2.71%	-2.89%	-0.04%	0.27%	-0.88%	-0.91%	0.88%	-1.63%	2.1%	-1.35%	2.28%
CCc1cccc(NC(=O)Nc2ccc(Oc3ccc4nc(NC(=O)OC)[nH]c4c3)cc2)c1	-3.46%	-1.39%	-2.51%	1.32%	4.86%	4.74%	-0.97%	3.09%	2.83%	2.77%	3.32%	0.6%	1.24%	1.78%	1.1%	0.58%	3.24%	-1.37%	-2.89%	3.74%
